# PubChem BioAssay
# Unmarked numbers belong to inactive results. Entries that show only a call come without a potency. For some assays here: Potency and affinity values are given separately. Calls of active or inactive are those of the source. Unless noted, the rule behind the calls is not given here.
# Assays:
# [1] = antimalarial activity against Dd2 strain (AID 2302;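 active = growth inhibition above 50% at the single 2 µM test dose, taken to imply half-maximal potency below 2 µM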); settings: P. falciparum Dd2 in RBCs, LDH growth readout, 72 h; at 2 µM; hits give high values
# [2] = HepG2 cytotoxicity, primary screen, cytotoxicity control for P. falciparum antimalarial project, cell-based, ATP luminescence (AID 2303;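 active = inhibition above 50%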); settings: HepG2 viability, 24-48 h, at 10 µM, hits give high values
# [3] = target: L-lactate dehydrogenase (Plasmodium falciparum (isolate CDC / Honduras)) (UniProt Q27743); assay: PfLDH activity inhibition – cell lysate, 3D7 strain, counter-screen for P. falciparum growth inhibition project (AID 2304); settings: P. falciparum 3D7 crude extract, LDH APAD/NBT absorbance; at 2 µM; hits give high values
# Chain of L-lactate dehydrogenase (Plasmodium falciparum (isolate CDC / Honduras)) (Q27743 whole entry, looked up): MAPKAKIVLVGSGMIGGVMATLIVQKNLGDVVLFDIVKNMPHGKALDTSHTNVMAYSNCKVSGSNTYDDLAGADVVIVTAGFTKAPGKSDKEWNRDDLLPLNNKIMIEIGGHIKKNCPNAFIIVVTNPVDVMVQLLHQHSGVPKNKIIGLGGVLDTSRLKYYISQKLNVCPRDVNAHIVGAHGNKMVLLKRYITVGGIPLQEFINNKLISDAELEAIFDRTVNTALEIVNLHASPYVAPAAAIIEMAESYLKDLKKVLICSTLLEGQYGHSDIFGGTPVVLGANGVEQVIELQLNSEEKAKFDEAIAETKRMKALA
# [4] = inhibition of 3D7 malaria parasite growth – strain 3D7 (AID 2306); settings: P. falciparum 3D7 erythrocytic growth, LDH absorbance, 72 h; at 2 µM; hits give high values
# [5] = target: Calcium-dependent protein kinase 1 (Plasmodium falciparum (isolate 3D7)) (UniProt P62344); assay: PfCDPK1 kinase inhibitors, biochemical, TCAMS library (AID 1159585; cut-off not given, nearly all actives have IC50 up to about 0.98 µM;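 note: inhibitors leave more ATP so luminescence rises with inhibition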); settings: recombinant PfCDPK1, Kinase-Glo ATP depletion luminescence
# Chain of Calcium-dependent protein kinase 1 (Plasmodium falciparum (isolate 3D7)) (P62344 whole entry, looked up): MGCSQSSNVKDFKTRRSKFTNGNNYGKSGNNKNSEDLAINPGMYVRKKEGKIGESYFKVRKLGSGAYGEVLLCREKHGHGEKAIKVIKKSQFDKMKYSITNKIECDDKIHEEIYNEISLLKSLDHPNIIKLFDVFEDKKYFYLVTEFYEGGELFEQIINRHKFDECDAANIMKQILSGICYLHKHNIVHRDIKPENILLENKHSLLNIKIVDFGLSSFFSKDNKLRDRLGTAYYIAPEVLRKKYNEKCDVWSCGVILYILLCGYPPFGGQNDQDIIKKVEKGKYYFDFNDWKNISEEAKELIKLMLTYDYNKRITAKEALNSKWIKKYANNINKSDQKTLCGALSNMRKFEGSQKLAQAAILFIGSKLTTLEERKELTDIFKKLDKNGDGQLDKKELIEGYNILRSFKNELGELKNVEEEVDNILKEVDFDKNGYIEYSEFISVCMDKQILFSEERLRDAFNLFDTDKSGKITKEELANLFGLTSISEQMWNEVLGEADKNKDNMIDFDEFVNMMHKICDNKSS
# [6] = target: Plasmodium falciparum protein kinase 6 (PK6, PF3D7_1337100) (UniProt Q8IDW1); assay: PfPK6 kinase inhibitors, biochemical, TCAMS library (AID 1159586); settings: recombinant PfPK6, Kinase-Glo ATP depletion luminescence
# Chain of Plasmodium falciparum protein kinase 6 (PK6, PF3D7_1337100) (Q8IDW1 1-305): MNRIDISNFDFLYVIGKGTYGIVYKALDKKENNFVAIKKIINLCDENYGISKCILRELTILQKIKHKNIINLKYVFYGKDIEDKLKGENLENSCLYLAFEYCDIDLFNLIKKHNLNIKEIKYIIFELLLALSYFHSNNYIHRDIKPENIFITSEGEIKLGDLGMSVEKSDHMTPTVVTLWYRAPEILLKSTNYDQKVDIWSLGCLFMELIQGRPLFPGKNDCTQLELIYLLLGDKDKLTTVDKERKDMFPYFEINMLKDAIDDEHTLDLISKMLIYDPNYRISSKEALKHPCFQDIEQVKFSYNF
# [7] = target: Protein kinase 7 (PK7), Plasmodium falciparum 3D7 (PF3D7_0213400) (UniProt Q7YTF7); assay: inhibition of Plasmodium PK7 catalytic activity – biochemical, TCAMS antimalarial set, Kinase-Glo luminescence (AID 1159587); settings: recombinant PfPK7, Kinase-Glo ATP depletion luminescence
# Chain of Protein kinase 7 (PK7), Plasmodium falciparum 3D7 (PF3D7_0213400) (Q7YTF7 1-343): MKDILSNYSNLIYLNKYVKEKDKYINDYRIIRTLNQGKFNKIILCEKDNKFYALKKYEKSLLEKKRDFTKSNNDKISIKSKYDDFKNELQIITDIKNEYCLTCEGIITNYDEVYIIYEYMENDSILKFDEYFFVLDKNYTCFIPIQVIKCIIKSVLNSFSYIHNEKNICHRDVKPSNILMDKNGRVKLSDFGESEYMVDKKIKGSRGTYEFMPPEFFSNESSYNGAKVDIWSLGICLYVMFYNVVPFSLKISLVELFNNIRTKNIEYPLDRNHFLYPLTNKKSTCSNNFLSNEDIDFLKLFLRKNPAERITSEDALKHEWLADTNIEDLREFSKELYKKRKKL
# [8] = target: Calcium-dependent protein kinase 4 (Plasmodium falciparum (isolate 3D7)) (UniProt Q8IBS5); assay: PfCDPK4 kinase inhibitors, biochemical, TCAMS library (AID 1159588; cut-off not given, nearly all actives have IC50 up to about 0.91 µM); settings: recombinant PfCDPK4, Kinase-Glo ATP depletion luminescence
# Chain of Calcium-dependent protein kinase 4 (Plasmodium falciparum (isolate 3D7)) (Q8IBS5 whole entry, looked up): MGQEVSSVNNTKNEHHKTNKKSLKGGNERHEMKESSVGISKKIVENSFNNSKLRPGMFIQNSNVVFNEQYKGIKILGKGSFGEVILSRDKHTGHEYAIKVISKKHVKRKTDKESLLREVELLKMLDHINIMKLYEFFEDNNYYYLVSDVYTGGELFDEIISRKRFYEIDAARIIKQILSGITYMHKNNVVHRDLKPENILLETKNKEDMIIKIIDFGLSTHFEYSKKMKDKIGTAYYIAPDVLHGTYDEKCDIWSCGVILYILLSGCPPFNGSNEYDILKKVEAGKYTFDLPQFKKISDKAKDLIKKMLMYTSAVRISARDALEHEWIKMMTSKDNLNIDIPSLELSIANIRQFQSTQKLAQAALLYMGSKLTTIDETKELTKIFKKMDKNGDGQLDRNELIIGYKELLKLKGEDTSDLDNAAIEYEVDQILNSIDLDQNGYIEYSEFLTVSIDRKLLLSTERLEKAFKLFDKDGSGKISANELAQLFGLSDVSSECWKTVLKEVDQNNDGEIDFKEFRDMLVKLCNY
Compound,growth inhibition [1],inhibition [2],inhibition [3],growth inhibition [4],outcome [5],outcome [6],outcome [7],outcome [8]
Oc1ccc(CCNc2nc(NCc3ccccc3-c3ccc(C(F)(F)F)cc3)nc(N3CCNCC3)n2)cc1,53% (active),17%,8%,97% (active),inactive,inactive,inactive,inactive
Cc1noc(C)c1-c1cccc(CNCc2cccc(-c3cccc(-c4nc5c(C)cccc5[nH]4)c3)c2)c1,66% (active),15%,4%,102% (active),inactive,inactive,inactive,inactive
Nc1nc(N)c2c(ccc3c2ccn3Cc2ccccn2)n1,94% (active),66% (active),-1%,90% (active),inactive,inactive,inactive,inactive
C[C@@H]1CN(c2cnn(Cc3ccc(NC(=O)Nc4ccc(F)cc4[N+](=O)[O-])cc3)c(=O)c2Cl)C[C@H](C)N1,10%,4%,-2%,89% (active),inactive,inactive,inactive,inactive
Cc1nc2ccc3ccc(CNc4ccc5c(c4)CN([C@H](CCC(=O)O)C(=O)O)C5=O)cc3c2c(=O)[nH]1,90% (active),38%,2%,87% (active),inactive,inactive,inactive,inactive
Cc1cc(Nc2ccc(C)c(Cl)c2)n2ncnc2n1,91% (active),6%,-1%,98% (active),inactive,inactive,inactive,inactive
CC1(C)N=C(N)NC(NOCCCCCCONC2=NC(C)(C)N=C(N)N2)=N1,98% (active),34%,-4%,95% (active),inactive,inactive,inactive,inactive
Cn1ccnc1CNC(=O)c1ccc(-c2cccc(-c3nc4ccc(F)cc4[nH]3)c2)cc1,8%,8%,7%,96% (active),inactive,inactive,inactive,inactive
O=C1C2=C(Nc3ccccc3SC2c2ccccc2)c2ccccc21 (stereo not drawn),94% (active),5%,-7%,86% (active),inactive,inactive,inactive,inactive
Cn1cnc2c(Nc3ccncc3)nc(-c3ccc(OC(F)(F)F)cc3)nc21,65% (active),28%,-1%,102% (active),inactive,inactive,inactive,inactive
O=S(=O)(NCCN1CCCC1)c1ccc(-c2ccc(CNCc3ccccc3)cc2)cc1F,39%,35%,4%,83% (active),inactive,inactive,inactive,inactive
CCN(CC)CCCN(Cc1ccc(-c2ccc(C(F)(F)F)cc2)cc1)C(=O)Cn1c(SCc2cccc(F)c2F)cc(=O)c2ccccc21,82% (active),45%,7%,87% (active),inactive,inactive,inactive,inactive
CC(C)CN1C(=O)c2ccc(C(=O)Nc3nccs3)cc2C1=O,0%,3%,1%,89% (active),inactive,inactive,inactive,inactive
Cc1cc(N2CCN(CC3CCCCC3)CC2)nc(Nc2ccc(Br)cc2)n1,16%,-1%,-6%,91% (active),inactive,inactive,inactive,inactive
O=C(OCC1CCN(Cc2ccccc2)C1)c1ccc(Cl)cc1 (stereo not drawn),4%,-3%,3%,100% (active),inactive,inactive,inactive,inactive
CC(=O)c1cccc2cc(C(=O)NC3CCC(CCN4CCc5ccc(C#N)cc5C4)CC3)[nH]c12 (stereo not drawn),17%,12%,-4%,100% (active),inactive,inactive,inactive,inactive

Compound,growth inhibition [1],inhibition [2],inhibition [3],growth inhibition [4],outcome [5],outcome [6],outcome [7],outcome [8]
NCc1ccc(CNCc2cccc(-c3ccc(-c4nc5ccc(C(F)(F)F)cc5[nH]4)cc3)c2)cc1,90% (active),13%,-7%,98% (active),inactive,inactive,inactive,inactive
CCCCCCCn1c2c(c(=N)c3c1CCC3)CCCC2,98% (active),46%,1%,98% (active),inactive,inactive,inactive,inactive
Cc1ccc(O)c(-c2cc(C(=O)Nc3ccc(S(=O)(=O)N4CCCC(C)C4)cc3)[nH]n2)c1 (stereo not drawn),97% (active),27%,-2%,96% (active),inactive,inactive,inactive,inactive
COc1ccc2nccc([C@@H](O)CN3CCC(NCc4cc5ccccc5[nH]c4=O)CC3)c2c1,-3%,-6%,3%,97% (active),inactive,inactive,inactive,inactive
O=C(Nc1ccccc1)N(Cc1cccc(-c2ccc(CNCc3ccc4c(c3)OCO4)cc2)c1)C1CCN(Cc2ccccc2)CC1,82% (active),27%,7%,102% (active),inactive,inactive,inactive,inactive
CCCC(C)NC(=O)[C@H]1CNCCN1C(=O)CCCc1ccccc1 (stereo partly drawn),98% (active),47%,4%,96% (active),inactive,inactive,inactive,inactive
Cc1ccc(C(O)CNc2ccnc(Nc3cccc(-c4csc(C)n4)c3)n2)cc1 (stereo not drawn),31%,17%,-2%,92% (active),inactive,inactive,inactive,inactive
CN(C)c1ccc(C(c2ccc(N(C)C)cc2)c2cc([N+](=O)[O-])ccc2Cl)cc1,67% (active),0%,7%,96% (active),inactive,inactive,inactive,inactive
O=S1N=C(NCCCN(Cc2cccs2)c2ccccn2)C(NCc2ccccc2)=N1 (stereo not drawn),25%,10%,0%,92% (active),inactive,inactive,inactive,inactive
O=C(/C=C/c1ccc(Cl)c(Cl)c1)NCCCCCN1CCC(NC(=O)Nc2cc(F)ccc2F)CC1,22%,78% (active),3%,98% (active),inactive,inactive,inactive,inactive
CCn1c(C(C)C)cc2c3c(N)nc(N)nc3ccc21,-2%,67% (active),2%,92% (active),inactive,inactive,inactive,inactive
CN1CCN(c2ccnc3ccc(NC(=O)Nc4cccc(C#N)c4)cc23)CC1,96% (active),11%,-1%,99% (active),inactive,inactive,inactive,inactive
CC(C)NCc1cccc(-c2ccc(NC(=O)c3ccc(F)cc3)cc2)c1,3%,7%,-1%,92% (active),inactive,inactive,inactive,inactive
Cc1ccc2c(c1C)NC(=O)C21NN=C(c2ccccc2)S1 (stereo not drawn),65% (active),31%,0%,97% (active),inactive,inactive,inactive,inactive
C#CCCC(=O)Nc1cccc(-c2cccc(-c3nc4ccc(C(F)(F)F)cc4[nH]3)c2)c1,45%,14%,-4%,90% (active),inactive,inactive,inactive,inactive
